Results as given in the supplement of paper PMC11732987, “Enantioselective OTUD7B fragment discovery through chemoproteomics screening and high-throughput optimisation” (Communications Chemistry, 2025).

target: COPS5 (UniProt Q92905); experiment: log2 ratio of Biotin-Ahx-Ub-VS probe labelling (fragment/DMSO); higher = less target engagement (more negative = stronger competition), active = hit call of the paper (q ≤ 0.05, log2 ratio ≤ -1); conditions: compound concentration: 200 uM; treatment time: 3 h
Sequence (Q92905 whole entry, looked up, the tested form may be a part): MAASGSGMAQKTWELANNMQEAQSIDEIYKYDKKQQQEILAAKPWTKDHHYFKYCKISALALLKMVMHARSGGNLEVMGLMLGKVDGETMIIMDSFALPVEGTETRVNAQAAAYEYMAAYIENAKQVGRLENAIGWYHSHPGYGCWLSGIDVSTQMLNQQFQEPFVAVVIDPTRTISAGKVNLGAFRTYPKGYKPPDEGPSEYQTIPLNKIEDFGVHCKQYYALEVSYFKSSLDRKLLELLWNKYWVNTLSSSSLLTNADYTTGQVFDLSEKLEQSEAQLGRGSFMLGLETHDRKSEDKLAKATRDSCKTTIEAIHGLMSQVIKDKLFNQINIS
Procedure: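 Competitive ABPP in HEK293T cell lysate. Lysates were treated with each chloroacetamide fragment at 200 µM for 3 h, then with Biotin-Ahx-Ub-VS (0.5 µM, 1 h), NeutrAvidin-enriched and analysed by diaPASEF LC-MS/MS. Protein LFQ was median-normalised; average log2 ratio is fragment/DMSO from an unpaired t-test (n=3 treated, n=44 DMSO). Hits: q ≤ 0.05, log2 ratio ≤ -1, unique peptides ≥ 2.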

log2 ratio of Biotin-Ahx-Ub-VS probe labelling, inactive:
Cc1ccc(CN(C)C(=O)CCl)o1 0.0171
Cc1noc(C)c1CNC(=O)CCl 0.13
O=C(CCl)N1CCOC2(CCC2)CC1 -0.0213
CN1C(=O)c2ccc(NC(=O)CCl)cc2C1=O -0.249
CC(NC(=O)CCl)c1cccc2ccccc12 (stereo not given) 0.127
Cc1nc(-c2cccc(NC(=O)CCl)c2)cs1 -0.0825
O=C(CCl)N1CCN2C(=O)CCC2C1 (stereo not given) 0.141
O=C(CCl)NCc1cccc(F)c1 0.17
Cl.Cn1cnc2cc(CNC(=O)CCl)ccc21 -0.125
O=C(CCl)N1CCOC2(CCC2)C1 0.247
Cc1cccc(NC(=O)CCl)c1C -0.347
COc1ccccc1C(C)NC(=O)CCl (stereo not given) 0.247
Cc1noc(N2CCN(C(=O)CCl)CC2)n1.Cl -0.17
O=C(CCl)N1CCN(C(=O)Nc2ccccc2)CC1 -0.0124
CN(C)C(=O)c1ccc(NC(=O)CCl)cc1 0.125
Cc1c(NC(=O)CCl)c(=O)n(-c2ccccc2)n1C -0.0844
O=C(CCl)Nc1cccc(NC(=O)c2ccccc2)c1 -0.238
Cl.O=C(CCl)N1CCN(Cc2ccccc2)CC1 -0.0604
CCN(C(=O)CCl)C1CCS(=O)(=O)C1 (stereo not given) -0.0629
O=C(CCl)N1CCN(c2nc3ccccc3o2)CC1 -0.251
CC1(NC(=O)CCl)CCS(=O)(=O)C1 (stereo not given) 0.0148
O=C(CCl)N1CCC(OCc2ccccc2F)CC1 -0.148
Cl.O=C(CCl)N1CCC(Cc2nccs2)C1 (stereo not given) 0.114
O=C(CCl)N1CCOC(c2cccc(F)c2)C1 (stereo not given) -0.0425
Cl.O=C(CCl)N1CCc2ncncc2C1 -0.0201
Cl.O=C(CCl)NCCc1ncc(F)cc1F 0.213
O=C(CCl)Nc1nnc(CC(F)(F)F)o1 0.149
O=C(CCl)Nc1cc(Cl)ccc1-n1cncn1 -0.332
COc1cccc(CN(C)C(=O)CCl)c1 0.0731
CN(CCc1ncc(Br)cn1)C(=O)CCl.Cl 0.2
COc1ccc(C2CCCN2C(=O)CCl)c(OC)c1 (stereo not given) -0.524
Cc1ccccc1C1(CNC(=O)CCl)CCOCC1 0.211
CC(NC(=O)CCl)c1csc(-c2ccccc2)n1.Cl (stereo not given) -0.00417
O=C(CCl)Nc1ccc(F)cc1Cl -0.284
O=C(CCl)Nc1cccc2ncccc12 0.251
O=C(CCl)N1CCc2ccccc2C(O)C1 (stereo not given) 0.0553
CC(NC(=O)CCl)c1ccc2[nH]ncc2c1 (stereo not given) -0.00941
O=C(CCl)N[C@H]1CC[C@@H](CO)CC1 0.0798
O=C(CCl)NCc1cccc(N2CCCC2=O)c1 -0.0124
NC(=O)C1CCCN(C(=O)CCl)C1 (stereo not given) 0.0012
